# Compound activity as filed in PubChem.
# p53 reactivator: qHTS assay for re-activators of p53 using a Luc reporter. hit rate 0.063% among 320,000. H1299 p53-A138V BP100-luciferase reporter, luminescence, 24 h. Potency, µM (highest dose often 92.2 µM), for inactives: top-dose activity change, positive = activation, hits mostly activators; further: potency means the concentration at half of the fitted maximal effect; % of control where 0% means no effect; nearly all actives have a fitted effect of over 45% in size
#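 p53-null H1299 cells stably carrying temperature-sensitive p53-A138V and a BP100-luciferase reporter were pinned with compounds (4-point, 1:5 series) and held 24 hrs at 37 deg C. Luminescence was read 10 min after detection reagent.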
# N370S GC mod: qHTS Assay for Inhibitors and Activators of N370S glucocerebrosidase as a Potential Chaperone Treatment of Gaucher Disease; AID 2101, 2009; hit rate 0.092% among 330,000; N370S GC spleen homogenate, 4MU-glucoside fluorescence; Potency, µM (titrated, usually from 59.4 µM), for the others: top-dose activity change, negative = inhibition, usual class: inhibitors; Lysosomal acid glucosylceramidase (Homo sapiens), P04062;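 further: potency means the concentration at half of the fitted maximal effect; 0% = full enzyme activity and -100% = no enzyme basal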
# BRCA1 expr act: qHTS Assay to Identify Small Molecule Activators of BRCA1 Expression; MCF7-BRCA1-FFLuc reporter, luminescence, 48 h; response scale: scaled: vehicle 0%, 10 µM genistein 100%; hit rate 1.1% among 380,000; Potency, µM (titrated, usually from 46.1 µM), for inactives: top-dose activation, actives largely listed as activators; further: potency means the concentration at half of the fitted maximal effect; nearly all actives have a fitted effect of over 80% in size
#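 Luminescence from a BRCA1-driven firefly luciferase in MCF7 cells was read after 48 h compound exposure at 37 C. Data normalized against DMSO and a 10microM genistein activation control, then curve-fitted across the titration.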
# GLS inh: qHTS for Inhibitors of Glutaminase (GLS). GLS enzymatic activity, qHTS titration. Potency, µM (titrated, usually from 45.5 µM), for inactives: at the highest dose activity change, negative = inhibition, hits mostly inhibitors. Glutaminase kidney isoform, mitochondrial (Homo sapiens), O94925. AID 624170, 2012. hit rate 0.21% among 410,000; further: potency means the concentration at half of the fitted maximal effect; on the % scale 0 is the no-effect control and ±100 the full control effect
# Target sequence (O94925 whole entry, looked up, canonical isoform): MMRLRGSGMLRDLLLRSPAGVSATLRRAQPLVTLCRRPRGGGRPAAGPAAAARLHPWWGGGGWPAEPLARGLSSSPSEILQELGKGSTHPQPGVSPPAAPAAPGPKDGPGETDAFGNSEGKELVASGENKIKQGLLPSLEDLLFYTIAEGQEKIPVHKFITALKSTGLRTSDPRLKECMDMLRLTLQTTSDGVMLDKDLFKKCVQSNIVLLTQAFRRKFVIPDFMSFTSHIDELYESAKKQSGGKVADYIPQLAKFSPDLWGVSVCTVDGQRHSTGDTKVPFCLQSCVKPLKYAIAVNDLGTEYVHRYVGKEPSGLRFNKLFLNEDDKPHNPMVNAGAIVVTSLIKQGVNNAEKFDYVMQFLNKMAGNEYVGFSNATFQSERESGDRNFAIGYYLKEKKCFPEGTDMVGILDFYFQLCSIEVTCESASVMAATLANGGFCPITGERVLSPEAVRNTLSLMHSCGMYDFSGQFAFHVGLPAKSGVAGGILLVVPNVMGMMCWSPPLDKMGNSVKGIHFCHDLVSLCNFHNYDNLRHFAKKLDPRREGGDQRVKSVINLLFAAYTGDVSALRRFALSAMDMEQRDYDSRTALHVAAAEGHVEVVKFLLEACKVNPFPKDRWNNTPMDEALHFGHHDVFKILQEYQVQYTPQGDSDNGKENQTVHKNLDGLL
#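 Assay buffer: 45 mM KH2PO4 pH 8.2, 0.02% Tween-20. hKGA acts on L-glutamine (1 mM solution added); product glutamate is reported by an oxidase/peroxidase Amplex Red coupling, with fluorescence taken at baseline and 30 min.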
# TCR act: Activators of T cell receptors: qHTS campaign; primary human leukocytes, anti-CD3, IL-2 HTRF, 48 h; Potency, µM (highest dose often 9.22 µM), inactives show top-dose activation of IL-2 secretion, most hits filed as activators; 330,000 tested, under 10 active; AID 504894, 2011; further: % of control where 0% means no effect
#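 TCR engagement came from a-CD3 beads alone, with compounds added to primary human leukocytes for 48 hr. Secreted IL-2 bridged europium cryptate- and d2-labelled anti-IL-2 antibodies, giving FRET emission at 665nm after 320nm excitation.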
# TSHR antag: Antagonists of the Thyroid Stimulating Hormone Receptor: HTS campaign; Thyrotropin receptor (Homo sapiens), P16473; TSHR-expressing cells, TSH-stimulated cAMP HTRF, 2 h; active compounds read low; activity change, negative = inhibition, % at 11.5 µM; hit rate 0.2% among 330,000; AID 504810, 2011;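 active means activity change below a set negative limit, meaning inhibition stronger than a set level, cut at about -70% in these data; inconclusive means activity change between two set negative limits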; further: on the % scale 0 is the no-effect control and ±100 the full control effect
#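 Cell-based HTRF cAMP assay; TSHR cells + compound, TSH EC80 (4nM final), 2 h, 37 deg C. Lysis with anti-cAMP cryptate and cAMP-d2, 30 min RT, read 665/620 nm.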
# * = called active by the depositor; ? = inconclusive; nt = no result given; [ ] = dose if it differs, or a comment. Compounds with a hit are over-represented: about 1.4% of the library has one in this group of screens. Unless noted, the call rests on the fitted dose curve; in most records, active means well fitted curve in the direction sought with a large enough effect; inconclusive means small, poorly fitted or top-dose-only effect, or another doubt; inactive means no such curve, though single readings can be large; an effect the other way counts as inactive or inconclusive.
SMILES,p53 reactivator,N370S GC mod,BRCA1 expr act,GLS inh,TCR act,TSHR antag
Cc1n[nH]c(=S)n(NC(=O)CC(=O)Nn2c(=S)[nH]nc(C)c2=O)c1=O,4%,-7%,20%,?,-19%,-6
COc1cc2ccccc2cc1C(=O)Nc1ccc(N2CCN(C(=O)C(C)C)CC2)cc1,-3%,12%,-20%,18%,-3%,-5
O=C1C(Cl)=C(NCCc2ccccc2)C(=O)N1CCc1ccccc1,6%,15%,7.9µM*,5%,3%,3
O=C1CNc2ccc(C(=O)N3CCN(c4ccccn4)CC3)cc2N1,6%,3%,5%,5%,-9%,1
NC1CCc2ccccc21 (stereo not drawn),nt,nt,4%,nt,nt,nt
Clc1ccc(OCCSc2ncccn2)cc1,?,7%,11µM*,1%,1%,-8
Cc1cccc(COc2ccc(/C=N/NC(=O)c3nnn(-c4nonc4N)c3CN3CCCCC3)cc2)c1,21%,0%,57%,5%,-25%,-8
O=C(NCC(=O)N1CCN(c2ccccc2O)CC1)C1CCCCC1,6%,-24%,42%,5.6µM*,-6%,8
CC(C)Cc1cc(C(=O)NCc2cccs2)no1,?,5%,13µM*,0%,-3%,2
N/C(=N\OC(=O)COc1ccccc1)c1cccnc1,1%,-23%,-20%,5%,-2%,-32
CCCNc1c(NS(=O)(=O)c2ccc(Br)cc2)c(=O)oc2ccccc12,-8%,2%,-13%,21%,-1%,-147*
COc1cccc(CNc2nc3nc(C)c(Cl)c(C)n3n2)c1,?,3%,11µM*,1%,0%,7
COC(=O)c1ccccc1NC(=O)CSc1c2c(nc3ccc(Cl)cc13)CCCC2,nt,nt,nt,7%,nt,nt
COc1ccc(C(=O)Nc2cc(C(C)C)c(O)c(S(=O)(=O)c3ccc(OC)cc3)c2C)cc1,nt,nt,5.6µM*,-1%,nt,nt
O=C(C1=C[C@@H](c2ccc(C(F)(F)F)cc2)C[C@@H](OCc2ccc(CO)cc2)O1)N1CCN(Cc2ccccc2)CC1,4%,13µM*,0%,0%,2%,-9
CC[C@H](C)[C@H](NC(=O)[C@H](C)NC(=O)[C@H](Cc1cnc[nH]1)NC(=O)[C@@H]1CCCN1C(=O)CNC(=O)[C@H](CC(C)C)NC(=O)[C@H](CC(C)C)NC(=O)[C@H](Cc1ccc(O)cc1)NC(=O)CNC(=O)[C@H](C)NC(=O)[C@H](CO)NC(=O)[C@H](CC(N)=O)NC(=O)[C@H](CC(C)C)NC(=O)[C@@H](NC(=O)[C@H](Cc1c[nH]c2ccccc12)NC(=O)CN)[C@@H](C)O)C(=O)O,nt,12%,nt,nt,nt,nt
CCCC(=O)Nc1cc(C)c(NC(=O)c2ccco2)cn1,?,-7%,9%,-3%,nt,-5
O=C(c1ccc(F)cc1)c1ccc(N2CCCCC2)cc1,?,2%,5µM*,2%,3%,-7
CCOc1ccc2nc(NC(=O)C(CC)Sc3nc(C)cc(=O)[nH]3)sc2c1 (stereo not drawn),?,14%,5.6µM*,14%,0%,6
CC1(C)S[C@@H]2[C@H](NC(=O)Cc3ccccc3)C(=O)N2[C@H]1C(=O)O,-2%,-2%,0%,1%,3%,33
Cn1cnc(S(=O)(=O)Nc2ccc(Cl)c(C(F)(F)F)c2)c1,0%,-1%,0%,4%,7%,6
Cc1cnc(NC(=O)c2sc(Nc3ccccc3)nc2N)o1,6%,-7%,13µM*,1%,1%,5
O=C1C2=CC[C@@H]3C(=O)N(c4ccc(F)cc4F)C(=O)[C@H]3[C@H]2[C@H](O)[C@H]2O[C@H]12,nt,8%[12.8 µM],nt,nt,nt,nt
COc1nc(C#N)nc(N2CCCCC2)n1,nt,nt,-36%,nt,nt,nt
CN(C)C(=O)c1ccc(COc2ccccc2Br)o1,12%,4%,10µM*,-8%,-1%,-7
SMILES,p53 reactivator,N370S GC mod,BRCA1 expr act,GLS inh,TCR act,TSHR antag
Cc1ccc(C(=O)NC(=S)N(C)C2CCCCC2)cc1,17%,0%,8.9µM*,-2%,6%,-2
CN(C(=O)CO)c1c(I)c(C(=O)NCC(O)CO)c(I)c(C(=O)NCC(O)CO)c1I (stereo not drawn),nt,nt,nt,-6%,nt,nt
O=C(Nc1ccc(/C=C/c2ccc(NC(=O)c3cc(S(=O)(=O)O)c4cccnc4c3O)cc2S(=O)(=O)O)c(S(=O)(=O)O)c1)c1cc(S(=O)(=O)O)c2cccnc2c1O,nt,nt,nt,-117%,nt,nt
Cc1cccc2c(=O)c(C(=O)NCc3cccs3)c[nH]c12,nt,nt,13µM*,11%,0%,nt
CCOC(=O)C1CCN(C(=O)c2ccc3c(c2)sc2nc(-c4ccccc4)cn23)CC1,nt,nt,nt,-2%,nt,nt
NC(=O)C1CCN(c2nc(-c3ccccc3Cl)cs2)CC1,nt,nt,nt,nt,nt,5
Cc1ccc(NC(=O)CSc2ncccn2)c([N+](=O)[O-])c1,?,-3%,11µM*,0%,8%,-8
COc1cccc(-c2cnc3cccnn23)c1,nt,nt,13µM*,2%,nt,nt
COc1ccccc1-c1nnc(NC(=O)C(C)Sc2nncn2C)s1 (stereo not drawn),1%,3%,-37%,-5%,-4%,-11
CC(C)C[C@@H](CNCC(=O)[C@H](Cc1ccccc1)NC(=O)c1[nH]cnc1C(=O)N[C@H](CN)CC(C)C)NC(=O)c1nc[nH]c1C(=O)N[C@@H](CC(=O)O)C(=O)O,nt,nt,42%,13µM*,-1%,nt
O=C1c2ccccc2C(=O)N1CSc1nnnn1-c1ccccc1,-1%,11%,0%,0%,-1%,-5
O=C(C1CCN(Cc2nc(-c3ccc(Cl)cc3)no2)CC1)N1CCOCC1,3%,-15%,-31%,-2%,-32%,-6
N/C(=C\c1ccccc1)c1ccncc1,nt,nt,44%,nt,nt,nt
